The structures appear in SMILES notation. This is part of a sample that, as a whole, favours compounds with a hit. Of some 83,000 tested, about 20% had one in any assay.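 Compound tested at a single concentration for 48 hours in 96-well plates; a percent growth value below 10 was scored as active.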 Unmarked numbers belong to inactive results. Calls of active or inactive are those of the source.

Common to all, as to experiment: NCI-60 one-dose screen, 48 h (100 = growth as untreated, 0 = no growth, -100 = all killed)
Common to all, as to details: 10 µM

The test system of test [1] is HCT-15 colon.
Test [2] deals with HT29 colon.
In test [3] the test system is SNB-75 CNS.
In test [4] the test system is SNB-19 CNS.
The subject of test [5] is U251 CNS.
Test [6] relates to PC-3 prostate.
Test [7] deals with SK-MEL-5 melanoma.
The subject of test [8] is UACC-62 melanoma.
Test [9] deals with SK-MEL-28 melanoma.
Test [10] concerns LOX IMVI melanoma.

For `O=C(CN(C1CCCCC1)C1CCCCC1)Nc1ccc(S(=O)(=O)c2ccc(NC(=O)CN(C3CCCCC3)C3CCCCC3)cc2)cc1`, the growth in test [1] was -33.7% (active); in test [2], -84.2% (active); in test [3] it was 55.8%; in test [4] it was 11.1%; in test [5], -75.9% (active); in test [6], -80% (active). Moreover, the figures for the growth in [7], in test [8] and in [9] were -76.5% (active), -20.9% (active) and 12.2%, respectively.

For the molecule `O=C1c2c(c(=O)[nH]c3ccccc23)CCN1Cc1ccccc1`, the growth in test [1] is 96.6%; in [2], 99.3%; in test [3], 79.8%; in test [4] it was 99.6%; in test [5], 103%; in test [6] it was 84.9%. The growth in test [7] is 108%; in [8], 97.1%; in [9] it was 107%.

As to `COc1cccc(N=Nc2cccc(OC)c2)c1`, the growth in [1] is 91.1%; in test [2], 94.9%; in test [3], 102%; in test [4], 97%; in test [5], 79.4%; in [6], 67.7%. Also, the growth in [7] is 99.1%; in test [10] it was 96.7%; in test [9], 99.6%.

Consider `Cc1ccc(N=Nc2ccccc2)cc1`, for which the growth in test [1] was 99.5%; in test [2] it was 92.3%; in test [3], 105%; in test [4], 102%; in test [5] it was 101%; in [6], 78.1%. The growth is 102% in test [7], 103% in test [10] and 102% in test [9].

For the molecule `CS(=O)(=O)c1nccc(-c2c(-c3ccc(OCCc4ccccc4)cc3)nc3sccn23)n1`, the growth is 103% in test [1]; 88.1% in [2]; 89.1% in test [3]; 89.4% in test [4]; 95.9% in test [5]; 93.9% in test [6]. Besides, the growth in test [8] is 88%; in test [10], 92.6%; in test [9], 96.3%.

Consider `CCCc1cn(CC(=O)Nc2nc3ccccc3s2)nn1`, for which the growth in [1] was 108%; in [2] it was 104%; in test [3], 101%; in test [4] it was 102%; in test [5], 97.8%; in test [6], 96.3%. In addition, the growth in test [7] is 99.5%; in test [8] it was 98.1%; in [9], 103%.

In the case of `CC1CCCC(C(=O)O)C1C(=O)O` (stereo not given), the growth was 102% in test [1]; 98.8% in [2]; 100% in test [3]; 101% in test [4]; 86% in [5]; 76% in [6]. The growth was 102% in test [7], 98% in test [10] and 111% in test [9].

On to `CCN(CC)CCCC(C)Nc1c2ccc(Cl)cc2nc2ccc(OC)cc12` (stereo not given), for which the growth in test [1] is 14.2%; in [2], -30.3% (active); in [3] it was 16.3%; in test [4] it was 35.4%; in [5] it was 11.4%; in test [6], 35%. The growth in test [7] was -87.5% (active); in [10] it was -48.1% (active); in [9], -57.6% (active).

Take `COc1cc(-c2nc3ccccc3o2)cc(CN2CCCCC2)c1O`: the growth in test [1] was 41.4%; in test [2], 87.2%; in test [3], 57.6%; in [4], 83.3%; in [5], 47.5%; in test [6], 41.8%. The growth in [7] was -83.3% (active); in test [8] it was -15.3% (active); in [9] it was 59.5%.

Regarding `COc1ccc(C(=O)c2cc3c(OC)c(OC)c(OC)cc3[nH]2)cc1`, the growth in test [1] is 36.1%; in test [2], 14.2%; in test [3] it was 51.9%; in test [4], 71.9%; in test [5], 59.8%; in test [7], 36.9%. The figures for the growth in test [8], in test [10] and in test [9] were 36.7%, 56.3% and 65.2%, respectively.

Take `O=C(NCCNC(=O)c1ccc(F)cc1)Nc1ccc(-n2cc(-c3ccncc3)c(-c3ccc(Cl)c(O)c3)n2)cc1`: the growth is 19.5% in test [1]; -45.3% (active) in [2]; 18.7% in test [3]; 22.7% in test [4]; -19.9% (active) in test [5]; -5.9% (active) in test [6]. Besides, the growth was -84.9% (active) in test [7], 7.05% (active) in [8] and 18.4% in [9].

On to `COCCn1cc(-c2nc(-c3cccnc3)cs2)c2cc(F)ccc21`, for which the growth in test [1] was 76.4%; in test [2] it was 72.3%; in test [3] it was 94.4%; in [4] it was 97.3%; in test [5], 90.2%; in test [7] it was 82.9%. For the same molecule, the growth in [8] is 89.2%; in [10], 90.7%; in test [9], 97.2%.

For `CC(C)N(CCOc1cccc(-c2nc3sccn3c2-c2ccnc(S(C)(=O)=O)n2)c1)C(C)C`, the growth in [1] is 81.8%; in [2] it was 54.5%; in [3] it was 78%; in test [4] it was 101%; in test [5], 83.8%; in test [7], 3.97% (active). For the same molecule, the growth in test [8] is 84.1%; in test [10], 84.3%; in test [9], 99.3%.

`COC(=O)CC[C@@H](C)[C@H]1CC[C@H]2[C@@H]3CC[C@@H]4C[C@H](O)CC[C@]4(C)[C@H]3C[C@H](O)[C@]12C`: the growth in test [1] is 92.4%; in test [2], 89%; in [3] it was 91.4%; in [4], 105%; in test [5], 98.6%; in [6], 67.7%. Further, the growth in [7] was 88.5%; in test [8] it was 87.2%; in test [9] it was 118%.

Take `CCOC(=O)c1sc2ncnc(Nc3ccc4c(cnn4C(=O)Nc4ccccc4)c3)c2c1C`: the growth is 72.6% in [1]; 40.7% in test [2]; 10.7% in test [3]; 85.8% in test [4]; 53% in test [5]; 31.1% in test [7]. In addition, the growth in [8] is 59.7%; in test [10] it was 36.4%; in test [9], 72.7%.
